# In PubChem BioAssay:
# Records with an inconclusive call do not appear. Active and inactive are the calls of the source. Unless noted, no cut-off is given here; in the data, nearly all actives have AC50 up to about 30 µM.
# Assays:
# [1] = viability loss in pontine glioma line – cell-based, JHH-DIPG-1, MIPE4.0, CellTiter-Glo, qHTS, dose response (AID 1347062; cut-off not given, nearly all actives have AC50 up to about 27 µM;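 for AC50: cells exposed to compound for two days before readout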); details: JHH-DIPG-1 viability, CellTiter-Glo ATP luminescence
# [2] = viability loss in pontine glioma line – cell-based, SU-DIPG-XIII, MIPE5.0, CellTiter-Glo, qHTS, dose response (AID 1347064; cut-off not given, nearly all actives have AC50 up to about 23 µM;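 for AC50: cells exposed to compound for 48 hours before the viability read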); details: CellTiter-Glo ATP luminescence
# [3] = viability loss in pontine glioma line – cell-based, SU-DIPG-XXV, MIPE5.0, CellTiter-Glo, qHTS, dose response (AID 1347065; cut-off not given, nearly all actives have AC50 up to about 26 µM;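 note: cells exposed to compound for 48 hours before ATP readout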); details: CellTiter-Glo ATP luminescence
# [4] = growth inhibition of DIPG cells – cell-based, MIPE4.0 library, CellTiter-Glo luminescence, qHTS (AID 1347066); details: SU-DIPG-VI viability, CellTiter-Glo ATP luminescence;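 note: cells exposed to compound for 48 hours before readout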
# [5] = JHH-DIPG-1 glioma cell viability, MIPE5.0 library, CellTiter-Glo luminescence, qHTS (AID 1347067; cut-off not given, nearly all actives have AC50 up to about 26 µM;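 note: cells exposed to compound for 48 hours before readout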); details: JHH-DIPG-1 glioma viability, CellTiter-Glo ATP luminescence
# [6] = viability loss with induced miR-34 in A549 – imaging, A549 dox-inducible miR-34, nuclei and caspase counts, primary screen (AID 1347080;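 active = compounds whose cell count with miR-34 switched on is under 0.7 times the count with it off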); details: A549 miR-34 inducible, Hoechst nuclei count, 48 h
# [7] = MELAS cybrid and Rieske KO viability enhancers – cell-based, MELAS cybrids, Rieske KO mouse fibroblasts, CellTiter-Glo, primary screen (AID 1508586;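 active = mean z-score across replicates of 1.96 or higher in either the MELAS or the Rieske mutant cell line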;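 note: z relative to plate mean and SD of compound and empty wells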); details: low glucose
# [8] = viability loss in pontine glioma line – cell-based, SU-DIPG-IV, MIPE4.0, CellTiter-Glo, qHTS, dose response (AID 1347063); details: CellTiter-Glo ATP luminescence;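 note: compound exposure lasted 48 hours before the viability readout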
# [9] = growth inhibition of DIPG cells – cell-based, MIPE5.0 library, qHTS (AID 1347068; cut-off not given, nearly all actives have IC50 up to about 30 µM;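 for IC50: cells exposed to compound for 48 hours before viability readout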); details: SU-DIPG-XXV viability
# [10] = growth inhibition, single agent or in combination, cell-based, chromothripsis tumors, cisplatin or BGB combos (AID 1671449; in the data active = inhibition above about 80%;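 note: cells exposed for 96 hours; 0% = vehicle DMSO and 100% = killing by high DMSO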); details: LFS_MB_P medulloblastoma cells
# [11] = growth inhibition, single agent and combos, cell-based, chromothripsis tumors, cisplatin or BGB combos (AID 1671450; in the data active = inhibition above about 80%;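 note: cells exposed to compound for four days; 0% = vehicle DMSO and 100% = cell killing by high DMSO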); details: HDN33 neuroblastoma cells, stronger effect = higher value
# [12] = growth inhibition, single agents and combos, ICB984, cell-based, cisplatin or BGB combos, synergistic combos for chromothripsis tumors (AID 1671451; call rule not given here;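 note: cells exposed for 96 hours before readout; 0% = vehicle DMSO and 100% = killing by high DMSO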); details: ICB984 medulloblastoma cells, drug combinations, stronger effect = higher value
# [13] = growth inhibition, single agents and combos, HTB85, cell-based, BGB or cisplatin IC20 combos, synergistic combos for chromothripsis tumors (AID 1671453; in the data active = inhibition above about 80%;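 note: cells exposed for 96 hours before readout; 0% = vehicle DMSO and 100% = high DMSO killing control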); details: HTB85 osteosarcoma cells, drug combinations, stronger effect = higher value
# [14] = growth inhibition, MDA-MB-436, cell-based, BGB or cisplatin combos, synergistic combos for chromothripsis tumors (AID 1671458; call rule not given here;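 note: cells exposed for 96 hours; 0% = vehicle DMSO and 100% = killing by high DMSO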); details: MDA-MB-436 breast carcinoma growth inhibition, drug combinations; at 0.5 µM; stronger effect = higher value
compound,measurement,setting,value
Nc1ncnc2c1c(-c1cccc(OCc3ccccc3)c1)cn2C1CC(CN2CCC2)C1 (configuration not stated),AC50,[1],11.8 µM (active)
same,AC50,[2],0.525 µM (active)
same,AC50,[3],0.417 µM (active)
same,AC50,[4],2.96 µM (active)
same,AC50,[5],6.61 µM (active)
same,fold change,"[6]; stronger effect = lower value, cell number ratio, induced over uninduced",1.02 (inactive)
same,fold change,[6]; measured here: relative caspase fold change +Dox/-Dox,0.834
same,cell count,"[6]; measured here: total cells with miR-34 induction, stronger effect = lower value",2880
same,cell count,[6]; measured here: total cells without miR-34 induction,2830
same,z-score,"[7]; MELAS cybrid survival, CellTiter-Glo 48 h, stronger effect = higher value",-0.54 (inactive)
same,z-score,"[7]; Rieske KO mouse fibroblast survival, CellTiter-Glo 72 h",-0.0242
C[C@H](c1ccc(F)cc1CCCC(=O)O)N(c1cc(F)ccc1F)S(=O)(=O)c1ccc(Cl)cc1,outcome,[1],inactive
same,outcome,[8],inactive
same,outcome,[4],inactive
same,outcome,[5],inactive
same,outcome,[9],inactive
CC(=O)N(C)C1(c2ccccc2)CCN(CCC[C@]2(c3ccc(Cl)c(Cl)c3)CCCN(C(=O)c3ccccc3)C2)CC1,AC50,[1],29.6 µM (active)
same,AC50,[8],26.4 µM (active)
same,AC50,[4],33.2 µM (active)
N#Cc1c(C2CCNCC2)cc(-c2c(O)cccc2OCC2CC2)nc1N,AC50,[1],23.5 µM (active)
same,AC50,[8],13.2 µM (active)
same,IC50,[9],20.9 µM (active)
Fc1ccc(CNc2ncnc3ccc(F)cc23)cc1,outcome,[1],inactive
same,outcome,[2],inactive
same,outcome,[9],inactive
O=c1[nH]c(=O)n([C@H]2C[C@H](O)[C@@H](CO)O2)cc1/C=C/Br,outcome,[1],inactive
same,outcome,[8],inactive
same,outcome,[4],inactive
CCCCOCCOc1nc(-c2ccc(C(=O)O)c(F)c2)sc1C,outcome,[1],inactive
same,outcome,[2],inactive
same,outcome,[5],inactive
same,outcome,[9],inactive
CCCn1c(=O)c2[nH]c(-c3cnn(Cc4cccc(C(F)(F)F)c4)c3)nc2n(CC)c1=O,outcome,[1],inactive
same,AC50,[3],13.2 µM (active)
same,outcome,[4],inactive
same,outcome,[9],inactive
CC(C)N(CC[C@H](c1ccccc1)c1cc(CO)ccc1O)C(C)C,outcome,[1],inactive
same,outcome,[8],inactive
same,outcome,[4],inactive
C[C@@H](Cc1cc2c(c(C(N)=O)c1)N(CCCO)CC2)NCCOc1ccccc1OCC(F)(F)F,outcome,[1],inactive
same,outcome,[8],inactive
same,outcome,[4],inactive
Cc1cn([C@@H]2O[C@H](CO)[C@@H](O)[C@@H]2F)c(=O)[nH]c1=O,outcome,[1],inactive
same,outcome,[8],inactive
same,outcome,[4],inactive
same,inhibition,"[10]; at 0.5 µM, stronger effect = higher value",-22.2% (inactive)
same,inhibition,"[10]; measured here: combination with BGB IC20, at 0.005 µM",-21.4%
same,inhibition,"[10]; measured here: combination with BGB IC40, at 0.005 µM",24.6%
same,inhibition,"[10]; measured here: combination with BGB IC40, at 0.05 µM",-36.4%
same,inhibition,"[10]; measured here: combination with cisplatin, at 0.5 µM, stronger effect = higher value",-29.1%
same,inhibition,"[10]; measured here: combination with cisplatin, at 5 µM, stronger effect = higher value",-25.8%
same,inhibition,"[11]; BGB combo, at 5 µM",-42.9%
same,inhibition,[11]; at 0.5 µM,15.9% (inactive)
same,inhibition,"[11]; cisplatin combo, at 5 µM",-14%
same,inhibition,"[11]; measured here: with BGB IC20 combination, at 0.5 µM",25%
same,inhibition,"[11]; measured here: with cisplatin IC20 combination, at 0.5 µM",22.2%
same,inhibition,"[11]; single agent, at 5 µM",-22.6%
same,inhibition,"[12]; BGB IC20 combo, at 0.005 µM",-11.3%
same,inhibition,"[12]; BGB IC40 combo, at 0.005 µM",-20.8%
same,inhibition,"[12]; BGB IC40 combo, at 0.05 µM",-28.4%
same,inhibition,[12]; at 0.5 µM,-27.1% (inactive)
same,inhibition,"[12]; cisplatin combo, at 0.05 µM",-35%
same,inhibition,"[12]; cisplatin combo, at 0.5 µM",-33.8%
same,inhibition,"[12]; cisplatin combo, at 5 µM",-27.5%
same,inhibition,"[12]; measured here: 5 uM single agent, at 5 µM",-20.1%
same,inhibition,[13]; at 0.5 µM,7.88% (inactive)
same,inhibition,"[13]; measured here: with BGB IC20, at 0.5 µM",40.2%
same,inhibition,"[13]; measured here: with BGB IC20, at 5 µM",-1.08%
same,inhibition,"[13]; measured here: with cisplatin IC20, at 0.5 µM",-7.9%
same,inhibition,"[13]; measured here: with cisplatin IC20, at 5 µM",-2.9%
same,inhibition,"[13]; single agent, at 5 µM",6.67%
same,inhibition,[14],-24.5% (inactive)
